ALR inh: inhibitors of human ALR sulfhydryl oxidase, primary screen, biochemical, H2O2 detection, HRP-luminol luminescence, single point. FAD-linked sulfhydryl oxidase ALR (Homo sapiens), P55789. purified ALR, DTT oxidation. inhibition, % (test concentration not listed). actives 3.8% (n = 290,000). AID 485317, 2010;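 active = mean replicate inhibition above about 79%, with every replicate also reaching it, limit read from the data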
Target sequence (P55789 whole entry, looked up): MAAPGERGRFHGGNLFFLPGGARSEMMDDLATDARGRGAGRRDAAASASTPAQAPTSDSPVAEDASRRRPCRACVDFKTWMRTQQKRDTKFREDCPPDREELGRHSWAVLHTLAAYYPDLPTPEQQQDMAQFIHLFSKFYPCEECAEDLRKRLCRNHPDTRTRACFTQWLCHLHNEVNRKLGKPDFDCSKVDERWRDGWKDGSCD
PfM18AAP inh: PfM18AAP inhibitors, malaria aminopeptidase, primary screen, biochemical, QFRET, recombinant enzyme | M18 aspartyl aminopeptidase (Plasmodium falciparum 3D7) | H-Glu-NHMec fluorogenic cleavage | inhibition, % at 7.35 µM | actives 1.2% (n = 290,000) | AID 1822, 2009;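 active = inhibition above the campaign mean inhibition over all tested compounds plus 3 SD, cut at about 28% in these data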;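 note: 0% = plate median of test compound wells and 100% = 2 mM ZnCl2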
A3G deaminase: APOBEC3G DNA deaminase inhibitors, primary screen, biochemical, fluorescence, single-stranded DNA substrate, uHTS; recombinant A3G, ssDNA deamination FAM/TAMRA fluorescence; inhibition, % at 20 µM; actives 0.28% (n = 330,000); AID 493012, 2011;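 active = inhibition of at least 40% at 20 µM, with no more than 30% in the related APOBEC3A deaminase screen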;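 note: plate controls were DMSO wells with A3G for no effect and wells lacking A3G enzyme for full effect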
CR mimetic SO: reduction of superoxide in aged yeast, primary screen, HTS; superoxide response (% of plate mean), % at 10 µM; S. cerevisiae aged cells, superoxide DHE fluorescence; hits give low values; AID 2690, 2010; actives 0.18% (n = 330,000);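 active = superoxide response under a set limit, about three screen SD below normal, cut at about 65% in these data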;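 note: yeast aged for seven days with compound at 30 °C before DHE staining; 100% = average MFI of all compound-treated wells on the plate with controls excluded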
APOBEC3A inh: APOBEC3A ssDNA deaminase inhibitors, primary screen, selectivity assay for APOBEC3G inhibitor project, biochemical, FAM/TAMRA oligo cleavage fluorescence | AID 493011, 2011 | actives 0.41% (n = 330,000) | inhibition, % at 20 µM | recombinant A3A, FAM/TAMRA ssDNA deamination fluorescence;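 active = at least 40% inhibition at 20 µM here, with at most 30% in a related deaminase screen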;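 note: plate controls were A3A with DMSO for no effect and wells lacking A3A enzyme for full effect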
Target sequence (P31941 whole entry, looked up): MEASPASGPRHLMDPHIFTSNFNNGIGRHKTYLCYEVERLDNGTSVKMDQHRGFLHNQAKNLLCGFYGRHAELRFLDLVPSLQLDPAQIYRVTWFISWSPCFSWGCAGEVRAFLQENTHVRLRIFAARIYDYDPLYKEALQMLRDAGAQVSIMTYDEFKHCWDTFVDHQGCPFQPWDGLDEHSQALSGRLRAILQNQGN
NRP1-CendR mod: modulators of CendR peptide binding to NRP-1, primary screen, biochemical, fluorescence polarization, uHTS | AID 602438, 2012 | FAM-RPARPAR peptide binding to NRP-1 | Neuropilin-1 (Homo sapiens), O14786 | actives 0.85% (n = 360,000) | inhibition, % at 25 µM;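 active = inhibition or corrected inhibition above about 18%, plus a signal ratio from 0.5 to 1.5, limit read from the data, passing the limit was not always enough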
Starred values were filed as active, the others as inactive; . = no result shown. This is a sample that favours compounds with a hit; in the whole collection about 5.2% have one here.

SMILES	ALR inh	PfM18AAP inh	A3G deaminase	CR mimetic SO	APOBEC3A inh	NRP1-CendR mod
Oc1ccc(/C=N/NC(=S)Nc2cccnc2)cc1	99*	31*	-2	106	-2	23*
CCCCOc1ccc(/C=C2/Sc3ccccc3C2=O)cc1	-9	-9	-5	96	-2	35*
O=C(NNC(=S)NC(=O)c1ccc(Br)cc1)c1ccc([N+](=O)[O-])cc1	100*	-15	-5	104	-9	4
Fc1ccc(-c2ccnc(=S)[nH]2)cc1	99*	13	0	97	-6	5
O=C(/C=C/c1ccc(OC2CSC2)cc1)c1ccccc1	83*	0	-2	87	2	-131
CCOc1cc(C(=S)N2CCCC2)ccc1O	.	24	10	97	-7	8
COCCCn1c(SCC(=O)NC2CCS(=O)(=O)C2)nnc1-c1ccc(Cl)cc1 (stereo not drawn)	-4	.	3	162	0	23*
CCCOc1ccc(CSC(=N)N)cc1C(=O)OC	99*	3	-1	94	1	8
CN(Cc1cccc(Cl)c1Cl)C(=O)c1ccc(NC(=O)CC#N)cc1	.	-2	1	88	8	-12
O=C(NCc1cccs1)c1nc2c(nnn2Cc2ccccc2Cl)c(=O)[nH]1	95*	-11	.	103	.	-32
CCN(CC)c1ccc(NC(=O)CCNS(=O)(=O)c2ccc3c(c2)CCC(=O)N3)c(C)c1	99*	16	-5	93	-6	-6
CCOC(=O)Cn1cncc1-c1ccc([N+](=O)[O-])cc1	97*	1	-2	99	0	-2
COc1ccc(-n2ccnc(SCC(=O)NCc3ccccc3Cl)c2=O)cc1	99*	6	-3	88	-5	6
CCCN1CCN(S(=O)(=O)c2cc3c(cc2C)NC(=O)CO3)CC1	0	3	-8	102	-2	4
COc1ccc(-c2nc(CSCC(=O)NC3CC3)c(C)o2)cc1OC	99*	-3	-3	75	0	5
Cc1ccc(-c2[nH]nc3c2C(c2ccsc2)C(C#N)=C(N)O3)cc1 (stereo not drawn)	-6	4	3	104	-1	-1
O=C(NC1CCCC1)c1ccc2c(c1)N(Cc1ccccc1)CCS2	17	10	-13	92	-9	8
Cc1cc(C)cc(NC(=O)c2ccc(CSc3nnnn3C)cc2)c1	32	1	2	110	3	28*
O=C(Cc1ccccc1)NCC(=O)N1CCN(c2ccc(F)cc2)CC1	.	.	.	.	.	26*
Fc1ccc(-n2c(Cn3nnc4ccccc43)n[nH]c2=S)cc1	5	30*	22	96	-2	4
COc1cc(-c2nc3cnccn3c2NC(C)(C)CC(C)(C)C)ccc1O	99*	16	-6	84	-4	-11
Cc1ccc(-n2c(Cl)c(Cl)nc(Cl)c2=O)cc1	97*	-106	.	123	.	23
CCS(=O)(=O)N1Cc2cc(C(=O)NCC3CC3)nc(-c3cccc(-c4cccnc4)c3)c2[C@@H]1CCO	.	.	.	.	.	-6
O=C(O)C1CSC2(c3ccc(F)cc3)CCC(=O)N12 (stereo not drawn)	10	6	-1	96	1	-5
O=C(N/N=C/c1cccnc1)C(O)(c1ccccc1)c1ccccc1	-4	2	-6	104	-5	-1
SMILES	ALR inh	PfM18AAP inh	A3G deaminase	CR mimetic SO	APOBEC3A inh	NRP1-CendR mod
CC1CCCC(NC(=S)NC(=O)c2cncc(Br)c2)C1C (stereo not drawn)	14	-3	-7	90	-2	-6
O=c1cc(-c2ccc(O)cc2)oc2c([C@@H]3O[C@H](CO)[C@@H](O)[C@H](O)[C@H]3O)c(O)c([C@@H]3O[C@H](CO)[C@@H](O)[C@H](O)[C@H]3O)c(O)c12	.	13	0	102	3	3
COc1ccc(Cc2nc3ccc(C(=O)N4CCN(C)C(C)C4)cc3o2)cc1OC (stereo not drawn)	5	0	-8	95	-2	10
COC(=O)CCC(=O)OC1(C)C(=O)C=C2C=C(C3CC3)N(C(CO)CO)C=C2C1=O (stereo not drawn)	-17	.	-5	104	0	27*
CC(C)c1ccc(NC(=O)Cc2c(C(=O)O)n(C)c3ccccc23)cc1	97*	-1	-5	114	-2	0
O=C(Cc1cccs1)Nc1nnc(CCc2ccccc2)s1	.	15	-6	89	-3	6
Cc1cccc(-n2cc(-c3ccccc3)c3c(NN4CCOCC4)ncnc32)c1	35	0	-3	105	-2	6
CCC1(c2ccccc2)NC(=O)N(CC(=O)Nc2ccccc2C(=O)N2CCCCC2)C1=O (stereo not drawn)	-2	.	1	84	25	21*
CC(C)NCCCCOc1cccc(Br)c1	-7	3	-7	89	-2	6
O=C(NCc1ccco1)c1ccc2c(=O)n(-c3ccccc3)c(=S)[nH]c2c1	.	-11	-8	93	-4	5
COc1ccc(C(=O)COC(=O)Cn2[nH]c(=O)c3ccccc3c2=O)c(OC)c1	0	.	-2	94	1	-4
Cc1cccc(NC(=O)CNC(=O)c2cccc(S(=O)(=O)NCc3cccs3)c2)c1C	1	.	-8	106	0	5
COc1ccc(C(C)=O)cc1CSc1ccccn1	-9	2	-4	102	-3	-12
O=C(CCCOc1ccccc1)N1CCN(S(=O)(=O)c2ccc(Cl)cc2)CC1	1	.	8	97	0	-4
CCc1ccc(N2CC(C(=O)NCCC3=CCCCC3)CC2=O)cc1 (stereo not drawn)	0	0	-5	102	-2	2
COc1cccc(CNc2cccc3cccnc23)c1O	-13	31*	0	97	2	-3
C=CCOc1cccc(C(=O)N2CCCC(Nc3ccc(F)cc3)C2)c1 (stereo not drawn)	59	9	-8	107	-1	-3
COc1ccc(-c2cc(C(F)(F)F)c3c(N)c(C(=O)NCCSC)sc3n2)cc1	22	4	-11	98	-3	-38
CC(=O)OCC1(C)CN(c2ccccc2)N(C(=O)c2ccc(C(C)(C)C)cc2)C1=O (stereo not drawn)	.	-14	.	.	.	-5

From PubChem BioAssay
